Assay outcomes (PubChem)
An excerpt weighted towards active compounds, which were near 9.5% of everything screened.
Tau fibril FP: blocks human tau fibril formation measured by polarization; P10636; K18 P301L tau heparin fibrillization, Alexa594 FP, 6 h; Potency, µM (top dose mostly 57.7 µM), inactives show top-dose activity, negative = inhibition, hits mostly inhibitors; 280,000 tested, 0.39% active; also: nearly all actives have a fitted effect of over 55% in size
Target sequence (P10636 561-689 P618L limits assumed): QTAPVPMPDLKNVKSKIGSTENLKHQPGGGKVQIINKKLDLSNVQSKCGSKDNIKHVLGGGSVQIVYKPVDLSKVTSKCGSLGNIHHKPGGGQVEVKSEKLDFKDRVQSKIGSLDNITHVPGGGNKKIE
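Quantitative HTS format: compounds meet 15 uM recombinant K18 P301L tau and Alexa 594-tau tracer in 100 mM sodium acetate pH 7; 20 uM heparin triggers fibrillization at 37 C over 6 hr; FP gives the signal.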
Tau ThT inhib: inhibitors of human tau fibril formation, thioflavin T binding; P10636; recombinant tau K18 P301L, heparin-induced fibrillization, ThT fluorescence; Potency, µM (doses to about 57.4 µM), for inactives: at the top dose activity, negative = inhibition, most hits filed as inhibitors; 270,000 tested, 2.1% active; also: nearly all actives have a fitted effect of over 55% in size
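Heparin-induced fibrillization of the P301L-mutant K18 repeat-domain fragment of human tau was followed by ThT binding in quantitative high-throughput format.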
HPGD inh: HPGD (human) dehydrogenase inhibition; purified HPGD, NADH fluorescence kinetic, PGE2 substrate; Potency, µM, for inactives: at the highest dose activity change, negative = inhibition, actives largely listed as inhibitors; 150,000 tested, 4.3% active; active = well fitted inhibition curve with a large enough effect, not every such curve was filed as active; inconclusive = small, poorly fitted or top-dose-only effect, or another doubt; inactive = no such curve, though single readings can be large or run the other way
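NADH formation kinetics: reaction with 30 uM PGE2 and 1 mM NAD+ (final), 20 nM enzyme, Tris-HCl pH 8 with Tween 20, after 15 min compound preincubation at room temperature. Fluorescence change, last versus first of five reads.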
NPSR antag: blocks cAMP signaling of the human neuropeptide S receptor. Q6W5P4. CHO-NPSR cells, cAMP TR-FRET, antagonist mode. Potency, µM (top dose mostly 38.3 µM), for the others: at the highest dose activity change, negative = inhibition, most hits filed as inhibitors. 220,000 tested, 1% active. AID 1461; also: nearly all actives have a fitted effect of over 50% in size
ALDH1A1 inh: ALDH1A1 (human) enzyme inhibition. AID 1030. Purified ALDH1A1, NADH fluorescence, propionaldehyde substrate. 220,000 tested, 7.3% active. Potency, µM (titrated, usually from 75.3 µM), inactives show top-dose activity, negative = inhibition, hits mostly inhibitors. P00352; active = well fitted inhibition curve with a large enough effect, not every such curve was filed as active; inconclusive = small, poorly fitted or top-dose-only effect, or another doubt; inactive = no such curve, though single readings can be large or run the other way;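 also: plate controls were no enzyme wells and a reference inhibitor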
Target sequence (P00352 whole entry, looked up): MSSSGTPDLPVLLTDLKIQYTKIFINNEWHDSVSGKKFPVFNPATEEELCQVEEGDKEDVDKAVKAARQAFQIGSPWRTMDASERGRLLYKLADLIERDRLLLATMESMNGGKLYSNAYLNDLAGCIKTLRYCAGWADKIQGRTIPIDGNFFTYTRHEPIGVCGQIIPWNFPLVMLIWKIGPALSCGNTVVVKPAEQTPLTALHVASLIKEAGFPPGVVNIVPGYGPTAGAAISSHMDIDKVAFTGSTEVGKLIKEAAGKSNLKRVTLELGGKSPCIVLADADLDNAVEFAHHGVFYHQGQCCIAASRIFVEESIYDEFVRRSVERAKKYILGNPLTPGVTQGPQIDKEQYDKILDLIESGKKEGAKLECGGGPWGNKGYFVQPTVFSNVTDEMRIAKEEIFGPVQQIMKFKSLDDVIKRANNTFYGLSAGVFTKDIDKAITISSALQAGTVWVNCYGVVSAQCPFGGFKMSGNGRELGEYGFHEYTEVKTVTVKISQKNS
Tau fluor cs: counter-screen for tau fibril formation inhibitors; Potency, µM (highest dose often 57.7 µM), for inactives: top-dose activity change, negative = decrease; tau K18 P301L (four-repeat tau fragment) Alexa594 fluorescence, heparin fibrillization; 280,000 tested, 0.93% active; also: nearly all actives have a fitted effect of over 55% in size
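Human K18 P301L tau (15 uM unlabeled plus 0.24 uM Alexa 594-labeled, final) in 100 mM sodium acetate pH 7 was mixed with compound and 20 uM heparin and incubated 6 hr at 37 C.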
Starred values were filed as active, the others as inactive; ? = inconclusive; / = no result shown; [ ] = another dose, or the depositor's remark. Unless noted, calls follow the shape of the dose curve; as a rule, active = well fitted curve in the direction sought with a large enough effect; inconclusive = small, poorly fitted or top-dose-only effect, or another doubt; inactive = no such curve, though single readings can be large; an effect the other way counts as inactive or inconclusive. Unless noted, % is scaled to controls: 0 for no effect and ±100 for the full control effect; potency is read from the fitted curve at half-maximal effect.

SMILES	Tau fibril FP	Tau ThT inhib	HPGD inh	NPSR antag	ALDH1A1 inh	Tau fluor cs
COC(=O)C(N)Cc1ccc(O)c(O)c1 (stereo unspecified)	1%	?	0%	1%[46.1 µM]	3%	-13%
COc1ccccc1NS(=O)(=O)c1cccc(C(=O)NN=C2CCCCCC2)c1	5%	-4%	-17%	11%	13µM*	-6%
CCOC(=O)Nc1ccc(C)cc1NC(=O)OCC	0%	-7%	-6%	-11%[46.1 µM]	5%	-4%
COc1ccc(-c2csc(Nc3ccc(S(=O)(=O)Nc4cc(OC)nc(OC)n4)cc3)n2)cc1	3%	16µM*	?	?	?	11µM*[quencher]
COc1cc(SC#N)ccc1N=Cc1c(C)[nH]n(-c2ccc(C)cc2C)c1=O	?	14µM*	8.9µM*	-13%[46.1 µM]	0.71µM*	-21%
CCOC(=O)N1CCN(c2ncnc3c2[nH]c2ccc(OC)cc23)CC1	3%	8.9µM*	?	-13%[46.1 µM]	?	-29%
Cc1ccccc1NC(=O)CN1C(=O)S/C(=C\c2cccn2-c2cccc(C(=O)O)c2)C1=O	0%	?	28µM*	-21%[46.1 µM]	?	-3%
Cc1cccc(Oc2coc3cc(OCC(=O)NC4CCCCC4)ccc3c2=O)c1	4%	?	/	/	/	-7%
COc1ccc(Nc2nc(-c3cccs3)cs2)cc1	4%	?	-26%	-3%[46.1 µM]	?	?
CCOCC(=O)Nc1ccc(Br)c(C)c1	0%	-6%	/	5%	14µM*	-10%
O=C(NCCCN1CCOCC1)c1ccc(CSc2ccc(Cl)cc2)cc1	-2%	-7%	/	-16%	1%	-22%
CC(C)(C)NC(=O)CSCc1c(Cl)cccc1Cl	8%	-3%	25µM*	-4%	5%	-2%
Cc1ccc(C)c2[nH]c(=O)c(CN(Cc3nnnn3C3CCCCC3)CC3CCCO3)cc12 (stereo unspecified)	1%	-2%	-16%	?	1.8µM*	12%
O=C(N/N=C/c1ccncc1)c1ccc(NC(=O)c2cccc(Cl)c2)cc1	-6%	?	/	2%	-4%	-12%
CNc1nc(-c2cccnc2)nc2ccccc12	/	/	/	/	0%	/
S=C(c1cn(CCOc2cccc3ccccc23)c2ccccc12)N1CCCC1	3%	-18%	-11%	-12%	28µM*	?
Cc1cc(C(=O)c2ccc(C(C)(C)C)cc2)c(NC(=O)CCl)s1	0%	?	4%	-38%	11µM*	-27%
O=C(NCc1ccc2c(c1)OCO2)c1ccc2c(c1)N(Cc1ccccc1F)C(=O)c1ccccc1S2=O (stereo unspecified)	-19%	9%	/	/	/	-22%
CCc1ccc(NC(=O)c2cnc3sc(N4CCCC4)nn3c2=O)cc1	0%	1%	/	/	/	-4%
CCOC(=O)/C=C1/N(C)c2ccccc2C1(C)C	4%	/	/	-2%	/	15%
Cc1nn(CCCC(=O)NCCc2ccc(Cl)cc2)c(=O)c2nn(-c3ccccc3)c(C)c12	-2%	3%	/	/	/	0%
CS(=O)(=O)c1nc(-c2cccs2)cc(C(F)(F)F)n1	-10%	-2%	?	3.2µM*	?	-6%
CCOC(=O)c1c(C)oc2c1c(CN1CCN(C(=O)OCC)CC1)c(O)c1ccccc12	?	?	-15%	-5%	1.6µM*	?
O=Cc1cc2ccccc2nc1SCc1ccc(Cl)cc1	-11%	?	-24%	?	-9%	-12%
Cc1ccc2cc(C(c3nnnn3Cc3ccccc3)N3CCN(c4ccccc4)CC3)c(=O)[nH]c2c1 (stereo unspecified)	-3%	?	-9%	-17%[46.1 µM]	25µM*	-16%
SMILES	Tau fibril FP	Tau ThT inhib	HPGD inh	NPSR antag	ALDH1A1 inh	Tau fluor cs
CCN1C(=O)/C(=C/c2nc3ccccc3c(=O)[nH]2)c2ccccc21	2%	?	-11%	-6%	?	-4%
COc1ccc(S(=O)(=O)NCCOc2ccccc2)cc1-n1cnnn1	1%	10%	/	0%	8.9µM*	7%
COc1ccc(OCC(O)Cn2c(NCCO)nc3c2c(=O)n(C)c(=O)n3C)cc1 (stereo unspecified)	2%	2%	/	/	/	4%
O=C(Nc1ccccc1C(=O)O)c1cccc(S(=O)(=O)N2CCCC2)c1	-2%	1%	/	/	/	-5%
Cc1ccc(-c2nsc(SCC(=O)NCc3ccc4c(c3)OCO4)n2)cc1	-7%	1%	-8%	6%	11%	-10%
CCN(CC)CCCNC(=O)c1cc(Sc2nnc(C)s2)nc2ccccc12	-2%	11%	28µM*	4%	2%	16%
CCCCOc1ccc(CNC(=S)N/N=C/c2ccc(OC)c(OC)c2)cc1	-1%	-4%	16µM*	?	-5%	?
O=C(NCc1ccc(Cl)cc1)C1CCN(C(=O)c2cnn(-c3ccccc3)c2-n2cccc2)CC1	7%	-10%	/	/	/	-6%
S=C(Nc1ccc(Cl)cc1)c1nc2ccccc2[nH]1	14%	?	-13%	-6%	3%	-16%
COc1ccc(OCCC(=O)NC2CCCCC2)cc1	?	-6%	/	2%	-1%	4%
Oc1cccc(Nc2nc(-c3ccccc3)nc3ccccc23)c1	14µM*	-10%	/	/	/	7.1µM*[quencher]
CC(C)(C)c1ccc(O)c(CN(Cc2cc(C(C)(C)C)ccc2O)C2CCCCC2)c1	/	/	-12%	/	8%[13.5 µM]	/
Cc1ccccc1NC(=O)CC1SC(=O)N(c2ccccc2)C1=O (stereo unspecified)	-5%	?	?	-6%[46.1 µM]	16µM*	-14%
O=C(COC(=O)c1ccc(Br)o1)Nc1nc2c(F)c(F)c(F)cc2s1	-11%	-15%	/	-6%	22µM*	-22%
O=C(NCc1ccco1)c1csc2c1CCCCC2	-2%	-3%	6.3µM*	11%[46.1 µM]	?	-10%
Cc1ccc(N2C(=O)[C@@H]3[C@H](C2=O)[C@H]2C=C(C(=O)c4ccccc4)C=CN2[C@@H]3C(=O)c2ccc(Cl)cc2)cc1	-12%	?	40µM*	-7%	25µM*	-23%
O=[N+]([O-])c1ccc(O)c(C=Nc2ccc3c(c2)OCO3)c1	-8%	?	/	-21%	?	?
O=C(c1ccc(S(=O)(=O)c2ccccc2Cl)c([N+](=O)[O-])c1)N1CCCCCC1	3%	-13%	25µM*	9%	?	-23%
COC(=O)c1ccc2nc(NC(=O)COC(=O)CSc3nc(C)cc(C)n3)sc2c1	-14%	?	-18%	2%	4%	?
COc1cccc(CNc2ncn[nH]2)c1OCc1ccc(F)cc1	3%	-5%	/	-16%	28µM*	-6%
